# Source: PubChem BioAssay (several laboratories)
# DUSP3 inh: VHR1 phosphatase inhibitors, primary screen, biochemical, absorbance, uHTS; recombinant VHR phosphatase, pNPP absorbance; inhibition, % at 13.3 µM; AID 1654, 2009; actives 0.52% (n = 290,000); in the data active = inhibition above about 50%
# Target sequence (P51452 whole entry, looked up): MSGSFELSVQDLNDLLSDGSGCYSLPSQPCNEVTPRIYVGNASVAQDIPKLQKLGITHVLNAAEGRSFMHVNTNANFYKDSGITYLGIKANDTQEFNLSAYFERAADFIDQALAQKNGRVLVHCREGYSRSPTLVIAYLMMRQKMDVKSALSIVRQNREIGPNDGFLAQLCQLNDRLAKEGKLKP
# TcdB inh: TcdB glycohydrolase inhibitors, primary screen, biochemical, single point, plate reader; actives 0.24% (n = 350,000); TcdB glycohydrolase enzymatic assay; inhibition, % at 9.99 µM; Toxin B (Clostridioides difficile), P18177; in the data active = inhibition above about 10%
# PrPC TRFRET: inhibitors of human cell surface prion protein PrPC, primary screen, cell-based, TR-FRET; TR-FRET read-out; inhibition, % at 13.8 µM; actives 0.43% (n = 370,000); AID 720596, 2013; in the data active = inhibition above about 24%; also: 0% = median of the test wells and 100% = reference compound wells
# CCHFV vOTU inh: CCHFV vOTU protease inhibitors, primary screen, biochemical, Pep-AMC substrate, fluorescence | Crimean-Congo hemorrhagic fever virus L polyprotein viral ovarian tumor (vOTU) protease … | inhibition, % at 11.5 µM | actives 0.55% (n = 370,000) | AID 651958, 2012; in the data active = inhibition above about 30%; also: 0% = vehicle wells with enzyme and 100% = no enzyme wells
# Vc quorum ag: inducers of Vibrio cholerae quorum light production without autoinducers, primary screen, BH1578 luxS cqsA deficient, single point; V. cholerae BH1578 lux reporter, luminescence, 6 h; activation, % at 18.7 µM; actives 0.16% (n = 350,000); AID 588436, 2011; in the data active = activation mostly above about 9.7%, no sharp cut-off
# SSB-PriA inh: inhibitors of Klebsiella pneumoniae PriA binding to SSB C-terminal tail, primary screen, biochemical, AlphaScreen. PriA–SSB C-terminal tail interaction (Klebsiella pneumoniae). AlphaScreen SSBct-PriA binding, biotinylated peptide. actives 0.6% (n = 430,000). AID 1272365, 2023. inhibition, % at 33 µM; in the data active = inhibition mostly above about 37%, no sharp cut-off; inactive = mostly below about 20%;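 also: plate controls were negative control peptide for no effect and reference peptide for full effect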
# * = called active by the depositor; i = inactive; . = no result shown. Rows were chosen to be rich in hits. Some 1.5% of all compounds tested hit in one or more screens of this group.
SMILES,DUSP3 inh,TcdB inh,PrPC TRFRET,CCHFV vOTU inh,Vc quorum ag,SSB-PriA inh
COc1ccc(C(=O)NC(=S)Nc2cccc(S(=O)(=O)N3CCOCC3)c2)cc1,9.9,0.8,10.5,-6.1,-0.4,25.0
CO/N=C/c1ccc(N2CCN(S(C)(=O)=O)CC2)c([N+](=O)[O-])c1,.,.,.,.,.,i
COc1ccc(-c2noc(CCC(=O)N3CCN(c4cccc(OC)c4)CC3)n2)cc1,.,0.3,-3.7,19.6,-0.8,7.1
COc1ccccc1OCC(=O)OCC(=O)NCCN1C(=O)CSC1=O,3.6,.,-1.7,-5.8,-1.8,-11.1
COc1cccc(C(=O)N2CCN(c3ccc(Nc4ccccn4)nn3)CC2)c1OC,.,.,.,.,.,37.0
Cc1ccc(/C=N/NC(=O)Cc2c(F)cccc2Cl)s1,52.8*,-0.1,-4.4,15.3,i,.
COc1ccc(NC(=O)NNC(=O)c2cc3occc3n2C)c(OC)c1,51.3*,-0.7,-2.9,-14.7,-0.3,4.9
O=C(OC(c1ccccc1)c1nccc2ccccc12)c1cc([N+](=O)[O-])cc([N+](=O)[O-])c1 (stereo not drawn),14.7,.,-36.2,10.8,-0.7,51.7*
O=C(NCc1cccc(Oc2ccccn2)c1)c1cncc(Br)c1,.,.,.,.,.,-2.0
O=c1oc2c3c4c(cc2s1)CCCN4CCC3,39.7,.,-8.3,4.7,-0.3,51.7*
CCN(CCCNC(=O)c1[nH]c(C)c(C(C)=O)c1C)c1cccc(C)c1,15.4,.,3.0,7.3,-6.7,40.1*
Cc1ccc(OCC(=O)Nc2ccc(S(=O)(=O)Nc3ccccn3)cc2)c(C)c1,55.6*,.,1.4,9.5,-2.7,-10.5
CC(=O)OC[C@H]1O[C@@H](Sc2cccc3cccnc23)[C@H](OC(C)=O)[C@@H](OC(C)=O)[C@@H]1OC(C)=O,4.5,.,2.6,-25.8,0.3,3.0
CCCCNC(=S)NCc1ccc2c(c1)cc(C)n2C,-11.0,1.2,9.2,11.0,-0.3,82.5*
NNc1ccc2c(C(F)(F)F)cc(C(F)(F)F)nc2n1,8.5,-7.5,-5.2,-33.8,1.0,10.3
Cc1cccc(NC2=CC(=NS(=O)(=O)c3cccs3)c3ccccc3C2=O)c1,.,.,.,.,.,9.0
CONC(=O)CCc1ccc(-n2nc(C)cc2C)cc1,.,.,.,.,.,-7.0
Cc1ccc2sc(N(CCN(C)C)C(=O)c3ccc4c(c3)OCCO4)nc2c1C,.,.,.,.,.,40.0*
COC(=O)c1ccc2c(=O)n(CCN(Cc3ccco3)C(C)C)c(=S)[nH]c2c1,.,.,.,.,.,-18.0
CCCN1CCCc2cc(CCNS(=O)(=O)c3ccc(CC)s3)ccc21,.,.,.,.,.,60.0*
O=S(=O)(c1ccc(Cl)s1)N1CCN(c2ccc(-c3ccccn3)nn2)CC1,.,.,.,.,.,55.0*
COc1ccc(S(=O)(=O)Nc2nc3c(s2)C(=O)CC(C)(C)C3)cc1,6.7,0.2,-0.3,2.4,-0.3,-0.9
Cc1nc2scc(-c3cccc(NC(=O)NC4CCCCC4)c3)n2c(=O)c1C,.,.,.,.,.,-3.0
CC1(C)CC(NS(=O)(=O)c2cccc3ccccc23)CC(C)(C)N1,55.5*,-0.1,1.2,-10.2,0.5,-6.6
CCOc1ccc(CN2CCNC(=O)C2CC(=O)NCc2ccccn2)cc1 (stereo not drawn),53.6*,0.9,-1.8,9.8,-3.3,0.2
SMILES,DUSP3 inh,TcdB inh,PrPC TRFRET,CCHFV vOTU inh,Vc quorum ag,SSB-PriA inh
Cn1nnc2c(=O)n(Cc3ccc(C(F)(F)F)cc3)cnc21,.,.,.,.,.,-20.0
CCOC(=O)c1ccc(NC(=O)CSC2=C(C#N)C(c3ccc(OC)c(OC)c3)CC(=O)N2)cc1 (stereo not drawn),.,.,.,.,.,-13.0
COc1cc(CNc2ccc(O)cc2)cc(Br)c1OCc1ccccc1,21.9,3.4,-15.9,94.4*,1.7,1.4
Cc1oc(-c2ccc(OC(C)C)cc2)nc1Cn1cc(-c2nc(-c3ccccc3F)no2)ccc1=O,.,.,.,.,.,-17.0
Cc1ccc(S(=O)(=O)Oc2ccc(/C=N/NC(=O)c3nn(C)cc3[N+](=O)[O-])cc2)cc1,-4.8,13.9*,5.2,23.2,-0.1,i
O=C(NCCc1ccccc1)C(=O)NCC1OCCN1S(=O)(=O)c1ccc2c(c1)OCCO2 (stereo not drawn),-7.2,2.0,-2.3,-2.4,i,-4.2
Cc1ccnc(NC(=O)CCCOc2cc(=O)n(C)c3ccccc23)c1,28.5,0.9,39.2*,-4.6,-0.2,-8.8
O=C1NN=C2CCCCCCC12 (stereo not drawn),.,11.0*,-3.9,6.8,-4.8,.
CC(=O)Nc1ccc(C(=O)NCc2cncc(-c3ccsc3)c2)cc1,.,.,.,.,.,-1.0
COCCc1nnc(NC(=O)c2ccc(C(C)=O)cc2)o1,.,.,.,.,.,-3.0
COC(=O)c1ccccc1NC(=O)C1CC=CCC1C(=O)O (stereo not drawn),-1.5,.,2.1,13.1,i,-6.5
O=C(CN1C(=O)COc2ccccc21)NCCCN1CCCC1,-3.6,1.9,-4.2,3.6,0.5,-8.8
CSc1cccc(Nc2ccc(S(=O)(=O)N3CCOCC3)cc2[N+](=O)[O-])c1,.,1.0,-30.6,2.2,i,38.4*
CCc1ccc(S(=O)(=O)NC[C@H](OC)c2ccsc2)s1,.,.,.,.,.,-21.0
O=C(CC1SC(=O)N(Cc2ccccc2)C1=O)Nc1nccs1 (stereo not drawn),52.9*,-8.1,4.7,16.0,-0.2,-17.9
Cc1oncc1C(=O)NCCn1ccnc1-c1ncccn1,.,.,.,.,.,46.0*
O=C(NCCn1ccnc1-c1ncccn1)c1ccccc1Cl,.,.,.,.,.,78.0*
Cc1ccc(C(=O)NCCc2nnc3ccc(SCC(=O)NCc4ccc(F)cc4)nn23)cc1,57.1*,1.7,-10.2,6.1,0.0,-5.4
N#CC1=C2N=C(N)c3c(sc4c3CCCCC4)N2C2=C(C(=O)CCC2)C1c1ccccc1 (stereo not drawn),-0.7,.,2.9,8.8,3.2,44.0*
COc1ccc(NC(=O)CN2C(=O)S/C(=C/c3cccn3-c3ccc(C(=O)O)cc3)C2=O)cc1,57.1*,1.5,-4.7,12.1,-0.3,.
COc1cccc2cc(C(=O)NCc3cc(-c4ccccn4)n(C)n3)oc12,.,.,.,.,.,0.0
O=C(Cc1c(C(=O)O)[nH]c2ccc(Cl)cc12)Nc1ccc2c(c1)OCCO2,51.7*,.,2.4,11.6,-0.3,-8.4
CCN1CCN(C(=O)COc2ccc(S(=O)(=O)N3CCOCC3)cc2C)CC1,54.4*,-0.5,5.6,5.9,-6.2,3.6
O=C(CN1C(=O)CCC1=O)N1CCC(Oc2cccc3cccnc23)CC1,.,.,.,.,.,-13.0
N#Cc1ccc(S(=O)(=O)NC2CCC(Oc3cnccn3)CC2)cc1 (stereo not drawn),.,.,.,.,.,-6.0
Cc1cccc(-n2cnc(C(=O)NNC(=S)Nc3ccc(Cl)cc3)c2)n1,11.5,4.3,6.9,-2.6,-1.6,80.0*
O=C(CC1CSc2nccc(=O)n21)N1CCOCC1 (stereo not drawn),.,.,.,.,.,8.0
O=c1c([N+](=O)[O-])cccn1Cc1cccc(Br)c1,-9.3,0.5,-32.4,14.3,46.2*,-5.5
Cc1cccc(N2CCN(S(=O)(=O)c3ccc4c(c3)CCN4C(=O)CCC(=O)O)CC2C)c1 (stereo not drawn),54.5*,0.3,-7.2,1.3,-0.2,-6.2
